Values joined by “and” are separate entries in the source; they are usually repeats but may differ in a detail not shown here. Equal entries are not always repeated. A number with no mark means an inactive call. A call without a number means that no potency is given here. Active and inactive are the calls of the source. Unless noted, calls follow the shape of the dose curve; as a rule, active = well fitted curve in the direction sought with a large enough effect in the repeat runs; inconclusive = weak or mixed curves; inactive = no such curve, though single readings can be large; an effect the other way counts as inactive or inconclusive.
Legend:
[1] = qHTS assay to identify small molecule antagonists of the thyroid receptor (TR) signaling pathway - cell viability counter screen (AID 743064); also: nearly all actives have a fitted effect of over 50% in size; also: potency is read from the fitted curve at half-maximal effect
Outline: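 Rat GH3 pituitary tumor cells stably expressing two TR response elements driving luciferase were plated, rested 4 h, then dosed with library compounds and T3 (1 nM final). After 23.5 h at 37 °C, CellTiter-Fluor was added for 30 min and fluorescence recorded.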

[2] = qHTS assay to identify small molecule antagonists of the thyroid receptor (TR) signaling pathway (AID 743065); also: nearly all actives have a fitted effect of over 55% in size; also: potency is read from the fitted curve at half-maximal effect
Outline: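 Antagonism measured as loss of luciferase signal in GH3 cells stably carrying a TRE-luciferase reporter, co-treated with compound and T3 (1 nM final) for 23.5 h at 37 C. Viability was read in the same well by CellTiter-Fluor.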

[3] = system: thyroid hormone receptor (rat, GH3 cells); assay: qHTS assay to identify small molecule agonists of the thyroid receptor (TR) signaling pathway (AID 743066; calls by dose curve)
[4] = target: Estrogen receptor (Homo sapiens) (UniProt P03372); assay: qHTS assay to identify small molecule antagonists of the estrogen receptor alpha (ER-alpha) signaling pathway (AID 743069; active = well fitted curve in the direction sought with a large enough effect in the signal ratio in the repeat runs, not every such curve was filed as active; inconclusive = weak or mixed curves, or effect the other way; inactive = no such curve, though single readings can be large or run the other way; the % refers to the signal ratio; also: potency is read from the fitted curve at half-maximal effect)
Sequence of Estrogen receptor (Homo sapiens) (P03372 whole entry, looked up): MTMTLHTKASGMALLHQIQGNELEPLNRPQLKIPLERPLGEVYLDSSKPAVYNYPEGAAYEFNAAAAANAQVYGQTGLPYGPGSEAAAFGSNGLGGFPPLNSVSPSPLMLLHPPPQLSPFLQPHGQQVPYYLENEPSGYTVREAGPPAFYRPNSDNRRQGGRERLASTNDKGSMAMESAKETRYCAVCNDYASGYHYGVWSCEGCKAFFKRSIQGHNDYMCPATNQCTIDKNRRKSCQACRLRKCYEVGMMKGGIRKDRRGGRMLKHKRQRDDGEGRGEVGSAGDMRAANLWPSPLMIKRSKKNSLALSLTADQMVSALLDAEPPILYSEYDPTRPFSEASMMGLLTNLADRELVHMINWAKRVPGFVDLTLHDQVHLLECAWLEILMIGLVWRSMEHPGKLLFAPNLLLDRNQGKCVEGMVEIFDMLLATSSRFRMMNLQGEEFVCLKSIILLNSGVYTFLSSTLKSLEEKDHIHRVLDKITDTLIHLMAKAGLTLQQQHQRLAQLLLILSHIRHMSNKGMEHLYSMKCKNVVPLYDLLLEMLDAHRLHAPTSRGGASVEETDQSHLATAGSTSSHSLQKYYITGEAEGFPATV
Outline: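 Compound effects are measured against 17beta-estradiol stimulation in HEK293 cells with a UAS-controlled beta-lactamase reporter for ER-alpha. Exposure lasts 18 hr at 37C; LiveBLAzer B/G FRET substrate follows for 2 hr at room temperature.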

[5] = qHTS assay to identify small molecule antagonists of the estrogen receptor alpha (ER-alpha) signaling pathway - cell viability counter screen (AID 743074; calls by dose curve;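 also: HEK293 cells carrying ER-alpha-UAS-bla reporter stimulated with 17beta-estradiol; nearly all actives have a fitted effect of over 45% in size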)
[6] = target: Estrogen receptor (Homo sapiens) (UniProt P03372); assay: qHTS assay to identify small molecule agonists of the estrogen receptor alpha (ER-alpha) signaling pathway (AID 743075; calls by dose curve; also: potency is read from the fitted curve at half-maximal effect)
[7] = target: Estrogen receptor (Homo sapiens) (UniProt P03372); assay: qHTS assay to identify small molecule agonists of the estrogen receptor alpha (ER-alpha) signaling pathway using the BG1 cell line (AID 743079); settings: BG1Luc4E2 cells, ERE-luciferase agonist, 22 h; also: nearly all actives have a fitted effect of over 20% in size; also: potency is read from the fitted curve at half-maximal effect
[8] = qHTS assay to identify small molecule antagonists of the estrogen receptor alpha (ER-alpha) signaling pathway using the BG1 cell line (AID 743080; calls by dose curve;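 also: BG1 cells stimulated with 17beta-estradiol alongside compound; nearly all actives have a fitted effect of over 25% in size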; also: potency is read from the fitted curve at half-maximal effect)
Outline: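 BG1-Luc-4E2 cells (endogenous full-length ER-alpha, stable 4×ERE-luciferase) were starved 5 days in phenol-red-free medium with 10% charcoal-stripped FBS, plated 24 h, then given compound plus 17beta-estradiol for 21.5 h at 37 C; ONE-Glo luminescence read after 30 min.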

[9] = qHTS assay to identify small molecule antagonists of the estrogen receptor alpha (ER-alpha) signaling pathway using the BG1 cell line - cell viability counter screen (AID 743081);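 also: compound given together with 17beta-estradiol as the ER stimulus; nearly all actives have a fitted effect of over 45% in size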
[10] = target: Aromatase (Homo sapiens) (UniProt P11511); assay: qHTS assay to identify aromatase inhibitors (AID 743083); also: nearly all actives have a fitted effect of over 55% in size; also: potency is read from the fitted curve at half-maximal effect
Sequence of Aromatase (Homo sapiens) (P11511 whole entry, looked up): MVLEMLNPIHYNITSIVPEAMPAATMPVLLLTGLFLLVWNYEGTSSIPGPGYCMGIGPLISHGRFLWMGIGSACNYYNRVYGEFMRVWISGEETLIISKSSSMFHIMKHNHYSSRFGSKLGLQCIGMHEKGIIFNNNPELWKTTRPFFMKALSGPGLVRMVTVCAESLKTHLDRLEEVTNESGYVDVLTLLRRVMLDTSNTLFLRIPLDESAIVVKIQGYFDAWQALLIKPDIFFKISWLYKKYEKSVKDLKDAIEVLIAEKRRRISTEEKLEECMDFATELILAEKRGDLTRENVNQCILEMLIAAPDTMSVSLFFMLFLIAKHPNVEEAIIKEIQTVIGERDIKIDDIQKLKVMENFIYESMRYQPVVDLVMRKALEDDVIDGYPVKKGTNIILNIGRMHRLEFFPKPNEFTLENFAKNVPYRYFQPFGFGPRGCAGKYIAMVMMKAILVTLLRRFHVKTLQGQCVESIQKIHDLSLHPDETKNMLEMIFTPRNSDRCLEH

SMILES | Potency [1] | Potency [2] | Potency [3] | Potency [4] | Potency [5] | Potency [6] | activation ([7]; at 70.3 µM (top of the series)) | Potency [8] | Potency [9] | Potency [10] | activation ([7]; at 95 µM (top of the series)) [%] | activation ([7]; at 32.5 µM (top of the series)) | Potency [7]
NC(=O)OCCCc1ccccc1 | inactive | inactive | inactive | inactive | inactive | inactive | 2.88% | inactive | inactive | inactive |  |  | 
CCC(C)(C#N)N=NC(C)(C#N)CC (centres undefined) | inactive | inactive | inactive | inactive | inactive | inactive | -7.9% | inactive | inactive | inactive |  |  | 
COc1ccc(C=O)cc1O | inactive | inactive | inactive | inactive | inactive | inactive |  | inactive | inactive | inactive | 10.8 |  | 
N[C@@H]1C[C@H]1c1ccccc1 | inactive | inactive | inactive | inactive | inactive | inactive | 1.81% | inactive | inactive |  |  |  | 
NC1(c2ccccc2)CCCCC1 | 42.9 µM (active) | 48.1 µM (active) | inactive | inactive | inactive | inactive | 0.0889% | inactive | inactive | inactive |  |  | 
BrCC1CO1 (centres undefined) | inactive | inactive | inactive | inactive | inactive | inactive |  | inactive | inactive | inactive | 8.58 |  | 
C=C(C)[C@H]1CN[C@H](C(=O)O)[C@H]1CC(=O)O | inactive | inactive | inactive | inactive | inactive | inactive | 2.22% | inactive | inactive | inactive |  |  | 
S=C=S | inactive | inactive | inactive | inactive | inactive | inactive | -5.81% and -2.85% | inactive | inactive | inactive |  |  | 
CC(C)[N+](C)(CCC(C(N)=O)(c1ccccc1)c1ccccc1)C(C)C | inactive | inactive | inactive | inactive | inactive | inactive |  | inactive | inactive | inactive |  | 1.94% | 
CC(=O)CN(CC(C)=O)N=O | inactive | inactive | inactive | inactive | inactive | inactive | -5.98% | inactive | inactive | inactive |  |  | 
C[C@H]1CCCC(=O)CCC/C=C/c2cc(O)cc(O)c2C(=O)O1 | 23.4 µM (active) and 20 µM (active) | 23.4 µM (active) and 15.9 µM (active) | inactive | 47.2 µM [inconclusive] (active) | inactive | 13.3 nM [inconclusive] (active) and 71.5 nM [inconclusive] (active) | -34.9% (active) | 22.4 µM (active) |  | 23.4 µM (active) |  | -13.6% (active) | 
O=C(CCl)NCO | inactive | inactive | inactive | inactive | inactive | inactive | -9.09% | inactive | inactive | inactive |  |  | 
C=C1C[C@@H]2[C@H](CC[C@]3(C)C(=O)CC[C@@H]23)[C@@]2(C)C=CC(=O)C=C12 | inactive |  |  |  |  |  |  |  |  |  |  |  | 
BrCc1ccc(Br)cc1 | inactive | inactive | inactive | inactive | inactive | inactive | -9.06% | inactive | inactive | inactive |  |  | 
O=C(Cl)c1ccccc1 | inactive | inactive | inactive | inactive | inactive | inactive |  | inactive | inactive | inactive | 1.6 |  | 
CCCC[N+](=O)[O-] | inactive | inactive | inactive | inactive | inactive | inactive | 8.37% | inactive | inactive | inactive |  |  | 
COP(=O)(OC)O/C(C)=C/C(=O)N(C)C | inactive | inactive | inactive | inactive | inactive | inactive |  | inactive | inactive | inactive | -7.62 |  | 
CC(C)(C1CCC(O)CC1)C1CCC(O)CC1 (centres undefined) | inactive | inactive | inactive | inactive | inactive | 49 µM [activator] (active) |  | inactive | inactive | inactive |  |  | 54.5 µM (active)
C(COCC1CO1)OCC1CO1 (centres undefined) | inactive | 43.3 µM (active) | inactive | inactive | inactive | inactive | 0.393% | inactive | inactive | inactive |  |  | 
CN(CCO)CCO | inactive | inactive | inactive | inactive | inactive | inactive |  | inactive | inactive | inactive | -2.37 |  | 
CC[C@H](N)c1ccccc1 | inactive | inactive | inactive | inactive |  | inactive | 0.171% | inactive | inactive | inactive |  |  | 
c1cncc([C@@H]2CCCCN2)c1 | inactive | inactive | inactive | inactive | inactive | inactive | -1.75% | inactive | inactive | inactive |  |  | 
COc1ccc(CN2CCNCC2)c(OC)c1OC | inactive | inactive | inactive | inactive | inactive | inactive |  | inactive | inactive | inactive |  | 3.39% | 
